Compound activity: PubChem BioAssay, Broad Institute
aSyn 5UTR act = Activators via SNCA 5'UTR binding, MLPCN. alpha-synuclein 5'UTR reporter, activators screen. activity score, % (tested at 7.5 µM), hits read low. 300,000 compounds, 7.1% hits; in the data active means activity score below about -60%
Numbers without * were called inactive. Only a sample is shown.

SMILES	aSyn 5UTR act
O=C(CSc1nc2ccccc2o1)N/N=C/c1ccco1	-81.6*
Cc1ccc(OCc2nc(-c3ccccc3)no2)cc1	-121.5*
O=C(/C=C/c1ccco1)Nc1ccccc1N1CCCC1	-79.6*
CCCC(=O)N1CCN(c2ccc(NC(=O)c3ccc([N+](=O)[O-])o3)cc2Cl)CC1	-118.0*
O=C(Cc1csc(NC(=O)Nc2ccc(Cl)cc2)n1)NC1CCCC1	-91.4*
O=C(Nc1nnc(S(=O)(=O)N2CCOCC2)s1)c1cccc(F)c1	-101.9*
CC(=O)N1CCN(c2ccc(NC(=O)c3ccc(C(C)(C)C)cc3)cc2)CC1	-95.7*
CC1CCc2cccc3c2N1c1cc(C#N)c(C#N)cc1O3 (stereo not drawn)	71.4
CC(C)Cc1nnc(NC(=O)C23CC4CC(CC(C4)C2)C3)s1	-102.5*
CCOc1ccc(C(=O)NC(=S)Nc2ccccn2)cc1[N+](=O)[O-]	-103.9*
CC(=O)c1ccc(NC(=O)c2sc3nc(C)c(C)c(C)c3c2N)cc1	-232.9*
O=C(NCC1COc2ccccc2O1)c1ccccc1 (stereo not drawn)	-137.0*
O=C(Nc1ccc2[nH]ccc2c1)c1cccs1	-105.2*
O=C1/C(=C/c2ccc(F)cc2)CCC1C1CCCC1 (stereo not drawn)	-132.9*
NC(=O)c1c(NC(=O)c2ccc(F)cc2Cl)sc2c1CCC2	-96.1*
CC(=O)c1sc(NC(=O)c2ccccc2F)nc1-c1ccccc1	-124.5*
O=C(c1ccc(Br)s1)N1CCc2ccccc2C1	-65.1*
O=C(Nc1ccc(/C=C/c2nc3ccccc3o2)cc1)c1ccc(F)cc1	-117.3*
CC1(C)Cc2c(sc3nc(-c4cccs4)n(N)c(=O)c23)CO1	-115.9*
C/C(=N/NC(=O)c1cc(C2CC2)[nH]n1)c1cccs1	84.3
CCCCc1ccc(NC(=O)C2CCCC2)cc1	-68.6*
O=C(Nc1ccc(Cl)cc1)c1ccc(OC2CSC2)cc1	-90.1*
Cc1ccc2oc(C(=O)N3CCCCCC3)c(C)c2c1	-77.8*
Cc1ccc(Nc2nc(-c3cccnc3)cs2)cc1Cl	-174.9*
Clc1ccc(SCc2cn3ccccc3n2)cc1	-148.1*
SMILES	aSyn 5UTR act
CC(C)CCNC(=S)Nc1ccc([N+](=O)[O-])cc1	-63.1*
Cc1ccccc1OCc1n(CC(=O)OC2CC(C)CCC2C(C)C)c2ccccc2[n+]1C (stereo not drawn)	84.8
Cc1ccc(/C=N/N=C/c2ccc(C)cc2)cc1	-110.1*
Cc1ccccc1C(=O)N1CCN(c2ccc(NC(=O)c3ccc4c(c3)OCO4)cc2)CC1	47.7
Cc1cccc(NC(=S)c2nc3ccccc3s2)c1	-99.9*
NC(=O)C1CCN(c2ncnc3c(-c4ccccc4)nsc23)CC1	-112.5*
CC1(C)CC(=O)c2cnc(N3CCc4ccccc4C3)nc2C1	-217.8*
O=C(Nc1nnc(-c2ccccc2)s1)c1ccccc1O	-153.1*
O=C(Nc1ccc(Cc2ccncc2)cc1)c1ccc([N+](=O)[O-])o1	-150.3*
CCCCC(=O)Nc1ccc(NC(=S)NC(=O)c2cccs2)cc1OC	-106.9*
Cc1ccc2cc3cc(C(=O)NC4CC4)oc3nc2c1	-133.6*
COc1ccc(/C=N/Nc2ccc([N+](=O)[O-])cc2)cc1O	-298.0*
Cc1ccn(C(=O)c2ccc(NC(=O)C3CCCCC3)cc2)n1	-70.4*
COc1ccc(/C=C/c2nc3ccccc3c(=O)o2)cc1	101.5
C/C(Cl)=C/CSc1nn2c(=O)c3ccccc3nc2s1	-99.9*
O=C(Nc1ccc2nn(-c3ccccc3)nc2c1)c1cccs1	-177.9*
CCOCCn1c(COc2ccc(C)cc2)nc2ccccc21	-117.8*
FC(F)(F)c1cc(Oc2ccccc2Cl)nc(-c2ccccn2)n1	64.2
COc1ccc(Nc2cc(Nc3ccccc3)ncn2)cc1	-80.9*
COc1ccc(Oc2c(C)oc3cc(OC(=O)N4CCOCC4)ccc3c2=O)cc1	56.2
COc1cc(/C=N/NC(=O)c2ccc(O)cc2)ccc1OCC(=O)Nc1cccc([N+](=O)[O-])c1	-81.7*
CCCC(=O)Nc1ccc2oc(-c3cncc(Br)c3)nc2c1	-94.1*
C/C(=N\NC(=O)c1cccs1)c1ccc2c(c1)OCO2	-74.2*
Cc1cccc(Nc2nc(-c3ccc(F)cc3)cs2)n1	-136.9*
CCCCN(C)C(=O)c1cc2cc3cc(OC)ccc3nc2o1	-121.1*
SMILES	aSyn 5UTR act
CCOc1ccc(C(=S)NC2CCCCC2)cc1	-100.5*
CC(C)C(=O)Nc1nnc(NC(=S)Nc2ccccc2)s1	-126.6*
CCc1cc2c(=O)c(-c3ccc4c(c3)OCCO4)coc2c(CN2CCCCC2C)c1O (stereo not drawn)	-65.1*
N/C(=N\O)c1ccc(N2CCN(c3ncccc3C(F)(F)F)CC2)nc1	-97.8*
Cc1ccc(O)c(C2=NNC(c3ccc(Cl)cc3)C2)c1 (stereo not drawn)	-127.6*
Cc1ccc(-c2csc(NC(=O)COC(=O)c3cccc(S(=O)(=O)N4CCOCC4)c3)n2)cc1	-92.8*
Cc1ccc(-c2nnc(SCC(=O)N3CCCC3)o2)cc1	-104.1*
Clc1ccc2nc(N3CCCCC3)[nH]c2c1	-123.3*
Cc1cccc(NC(=O)c2cnn3ccccc23)c1C	-84.6*
O=c1c(Cl)c(N2CCN(c3ccc(F)cc3)CC2)cnn1-c1nc2ccccc2s1	-111.5*
COc1ccc(N2C3=[N+](CC2(C)O)c2ccccc2CC3)cc1 (stereo not drawn)	-110.4*
CN1/C(=C/C(=O)C2CCC2)Sc2ccccc21	-88.8*
Cc1cc(C(=O)N/N=C/c2cc(N=Nc3ccccc3)ccc2O)n[nH]1	65.5
CCc1sc(C(=O)Nc2ncccc2C)cc1C	-66.6*
CC(=O)Nc1ccc2c(c1)C(=O)c1ccccc1C2=O	-185.3*
CC(=O)Nc1ccc2nc3ccccc3nc2c1	-82.0*
c1ccc(CSc2nnc(-c3ccncc3)o2)cc1	-104.0*
CCCN1CCC(=NNc2ccc(C(=O)O)cc2)CC1	-112.6*
Nn1c(SCc2ccccc2)nc2ccccc21	-126.5*
Cc1sc(NC(=O)c2cccs2)c(C(N)=O)c1C	-254.8*
Cc1ccc(C(=O)/C=C\C(=O)c2ccc(C)cc2)cc1	-63.3*
C=CCN(C(=O)CN1CCCCC1)c1nc(-c2ccccc2)cs1	-110.3*
Fc1cccc(Cn2ccc(-c3ccc4c(c3)OCO4)n2)c1	-96.6*
COc1ccc(NCc2nnc(SCC(=O)Nc3cc(C)cc(C)c3)o2)cc1	-64.7*
COc1ccc(C(=O)Nc2cccc(-c3ccc(N4CCOCC4)nn3)c2)cc1OC	-70.1*
SMILES	aSyn 5UTR act
COc1cc(C2C3=C(Nc4ncnn42)c2ccccc2CC3)cc(OC)c1OC (stereo not drawn)	82.6
CC(/C=C/c1ccc(OCc2ccccc2)cc1)=N\O	-132.8*
COc1cccc(C(=O)Nc2nc(C)cs2)c1	-141.7*
CC(Oc1ccc(Cl)cc1Cl)c1nc(-c2ccc(NC(=O)c3ccco3)cc2)no1 (stereo not drawn)	-147.2*
COc1ccccc1C(=O)Nc1nc2cc3c(cc2s1)OCCO3	-63.8*
COc1cc(/C=N/NC(=O)c2ccoc2C)cc(OC)c1O	-90.0*
Cc1ccc2cc3cc(C(=O)NC4CCCCC4)oc3nc2c1	-152.7*
O=C(/C(=C\c1ccccc1)c1nc2ccccc2[nH]1)c1ccc(Cl)cc1	-227.9*
O=C(N/N=C/c1ccccn1)NC12CC3CC(CC(C3)C1)C2	-105.1*
CCOc1cc(/C=C(/C#N)C(=O)Nc2ccc(O)cc2)cc(Br)c1O	83.7
COc1ccc(Nc2nc3ccc(OC)cc3s2)cc1	-119.7*
COc1ccc(OC)c(Nc2c3c(nc4ccccc24)CCC3)c1	105.8
O=C(NCc1cccs1)c1ccc(N2CCCCC2)nc1	-131.4*
COc1ccccc1Nc1nc(N)nc(-c2cc3ccccc3o2)n1	-62.1*
